Measurements from PubChem BioAssay (NCI).
“And” between values parts separate entries of the source, which are not always exact repeats. Equal values may be shown once. Compounds without any hit were thinned out: in the full panel of roughly 83,000, 20% have a hit.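 Activity criterion: percent growth below 10, measured after cells in 96-well plates were exposed to a single compound concentration for 48 hours.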 The source made the active and inactive calls.

Test system: MDA-MB-468 breast
Experiment: NCI-60 one-dose screen, 48 h (100 = growth as untreated, 0 = no growth, -100 = all killed)
Settings: 10 µM unless noted

SMILES | growth
CC1Cc2ccccc2N1NC(=O)c1ccc(Cl)c(S(N)(=O)=O)c1 (stereo not given) | 94.8% (inactive)
Cc1nc2c(c(-c3ccccc3)n1)Cc1c(ccc3ccccc13)O2 | 90.5% (inactive)
O=c1[nH]c2cc(Cl)c(Cl)cc2o1 | 111% (inactive)
CC(C)CC1C(=O)N2CCC[C@H]2C2(O)O[C@](NC(=O)C3C=C4c5cccc6[nH]c(Br)c(c56)C[C@H]4N(C)C3)(C(C)C)C(=O)N12 (stereo not given in full) | 20.3% (inactive)
CN1CCN(Cc2ccc(NC(=O)c3cncc(C#Cc4cnc5ccc(N)nn45)c3)cc2C(F)(F)F)CC1 | 25.5% (inactive)
Cc1nn(-c2ccc(Cl)cc2)c2ncnc(N/N=C/c3ccccc3O)c12 | -30.8% (active) and -12.1% (active)
CC(C)=CC/C=C(/C)[C@H]1CC[C@]2(C)[C@@H]1CC[C@@H]1[C@@]3(C)CC/C(=N/O)C(C)(C)[C@@H]3CC[C@]12C | 47.7% [100 µM] (inactive)
NS(=O)(=O)Oc1ccc(-c2ccc3sccc3c2)cc1 | 87.1% (inactive)
CC(C)C(=O)Nc1ccc(-c2nc(-c3cccc(OCCN4CCOCC4)c3)c(-c3ccnc(Br)c3)[nH]2)cc1 | 23.2% (inactive)
CC(O)c1cc[cH-]c1.[Fe+2].c1cc[cH-]c1 (stereo not given) | 94.5% (inactive)
COc1cccc(-c2nc3sccn3c2-c2ccnc(NCCCNS(=O)(=O)c3cccc(Cl)c3)c2)c1 | 24.6% (inactive)
COc1ccc2c(c1)c(CC(=O)[Se]C)c(C)n2C(=O)c1ccc(Cl)cc1 | -11.6% (active)
C/C(=N\NC(=S)Nc1ccccc1)c1ccccn1 | -10.2% (active)
Fc1ccc(-c2cc3nc(C(Cl)Cl)nc(-c4ccco4)n3n2)cc1 | -43.6% (active)
C[C@@H](c1ccccc1)[C@@H](C(=O)O)c1ccccc1 | 96.7% (inactive)
OCCn1cccn1 | 103% (inactive)
C[C@H]1[C@H](C)CC[C@]2(C(=O)N3CCN(C)CC3)CC[C@]3(C)C(=CC[C@@H]4[C@@]5(C)C/C(=C/c6cccnc6)C(=O)C(C)(C)[C@@H]5CC[C@]43C)[C@H]12 | -83.2% (active)
COc1ccc(C(=O)CC(CC(=O)c2ccc(OC)cc2)c2c(C)nn(-c3ccccc3)c2Cl)cc1 | 96.4% (inactive)
O=C(Nc1nc2c(s1)CCc1c-2c(Br)n(Cc2ccccc2)c1Br)c1ccccc1 | 72.8% (inactive)
CC1CN(/N=C/c2ccc([N+](=O)[O-])o2)C(=N)O1 (stereo not given) | 89.6% (inactive)

SMILES | growth
C=C1C(=O)O[C@H]2[C@H]1CC/C(COC(=O)/C=C\C(=O)O)=C\CC[C@@]1(C)O[C@@H]21 | 110% (inactive)
O=Cc1cc2ccccc2nc1Nc1nccs1 | 57.2% (inactive)
O=[N+]([O-])c1ccc2c(c1)Cc1cc(I)ccc1-2 | 105% (inactive)
COc1ccc(C(=O)c2nc3ccccc3n2CC(=O)c2ccc(F)cc2)cc1 | 55% (inactive)
COc1ccc(-c2cc3c(OC)c(OC)c(OC)cc3oc2=O)cc1 | 23.6% (inactive)
CC(C)CCN(CCCNc1c2c(nc3ccccc13)CCCC2)CCC(C)C | 57.2% (inactive)
O=C(Nc1ccc(Nc2ncccn2)cc1)NC1C=c2ccccc2=CC1 (stereo not given) | 110% (inactive)
CCN(CC)CCCC(C)Nc1ccnc2cc(Oc3ccccc3)ccc12 (stereo not given) | 31.5% (inactive) and 70.2% (inactive)
C[N+](C)(C)c1ncnc2nc[nH]c12 | 90.3% (inactive)
COc1cc(-c2nn(-c3ccccc3)cc2-c2ccnc(NCCNS(=O)(=O)c3ccc(Cl)cc3)n2)ccc1Cl | 31.2% (inactive)
CC(=O)c1ccc(Nc2nc(C(C)=O)c(C)s2)cc1 | 94.5% (inactive)
COc1ccc(-c2cc(C(=O)N=Nc3c(O)[nH]c4ccccc34)c3ccccc3n2)cc1OC | 92.3% (inactive)
Cn1cnc2c1c(=O)n(CCC(=O)Nc1ccc(F)cc1)c(=O)n2C | 113% (inactive)
N=C(N)c1ccc(-c2ccc(-c3ccc(F)cc3)s2)s1 | -77% (active)
Clc1ccc2c(c1)C(N1CCNCC1)=Nc1ccccc1O2 | -48.3% (active)
O=c1[nH]c(CCl)nc2c1cnn2-c1ccccc1 | 96.6% (inactive)
Nc1nc(=S)c2ncn(C3OC(COC(=O)c4ccc(Cl)cc4)C(OC(=O)c4ccc(Cl)cc4)C3OC(=O)c3ccc(Cl)cc3)c2[nH]1 (stereo not given) | 23.6% (inactive)
O=C1c2cccc3cccc(c23)C(=O)N1C/C=C/c1ccc2c3c(cccc13)C(=O)N(CCO)C2=O | 79.8% (inactive)
O=C(Nc1cccc(Br)c1)Oc1ccc(Cl)c2cccnc12 | -9.1% [100 µM] (active)
O=C(CSc1nnc(-c2ccc(Cl)cc2)n1-c1ccccc1)Nc1ccccc1Cl | 78.5% (inactive)
